Laboratory results: PMC7862700, “An all-to-all approach to the identification of sequence-specific readers for epigenetic DNA modifications on cytosine”

Assays:
Experiment in all cases: DAPPL (digital affinity profiling via proximity ligation, sequencing); 10 mM Tris-HCl pH 7.5, 50 mM NaCl, 1 mM DTT, 4% glycerol, room temperature, 30 min; GST-TFs on glutathione beads, 16-mer random dsDNA library, 0.1% formaldehyde crosslink after washing; high values mean tight binding
Settings in all cases: protein: recombinant; tags: N-terminal GST; dsDNA, one strand shown
[1] = molecular target: T1, FLI1 (Homo sapiens, UniProt Q01543 1-452)
T1 sequence: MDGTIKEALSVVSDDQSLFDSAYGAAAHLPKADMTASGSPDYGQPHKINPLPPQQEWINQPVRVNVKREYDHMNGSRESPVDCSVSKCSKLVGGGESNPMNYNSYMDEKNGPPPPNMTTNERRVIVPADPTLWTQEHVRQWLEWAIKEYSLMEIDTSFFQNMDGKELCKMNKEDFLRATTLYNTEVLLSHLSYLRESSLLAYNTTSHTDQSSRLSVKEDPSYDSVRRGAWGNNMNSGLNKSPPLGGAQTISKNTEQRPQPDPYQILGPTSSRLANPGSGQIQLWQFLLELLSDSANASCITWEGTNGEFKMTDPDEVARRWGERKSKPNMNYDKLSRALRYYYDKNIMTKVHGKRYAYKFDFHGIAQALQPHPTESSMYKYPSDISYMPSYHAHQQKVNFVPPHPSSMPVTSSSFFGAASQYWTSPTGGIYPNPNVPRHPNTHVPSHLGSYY
Outline: (§1)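 A tag-only sample was pooled with DNA-barcoded human transcription factors that had been expressed in yeast as GST fusions and captured on glutathione beads. The pools were incubated for 30 min at room temperature with 200 nmole of a random double-stranded 16-mer DNA library in Tris/NaCl/DTT/glycerol buffer, then washed, crosslinked with 0.1% formaldehyde, proximity-ligated (BsaI/T4 ligase, 1 h, 37 °C), PCR-amplified and sequenced on an Illumina NextSeq500. Binding signal is each hexamer's read frequency for a factor divided by its frequency for the tag-only sample.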

[2] = molecular target: T2, ELK1 (Homo sapiens, UniProt P19419 1-428)
T2 sequence: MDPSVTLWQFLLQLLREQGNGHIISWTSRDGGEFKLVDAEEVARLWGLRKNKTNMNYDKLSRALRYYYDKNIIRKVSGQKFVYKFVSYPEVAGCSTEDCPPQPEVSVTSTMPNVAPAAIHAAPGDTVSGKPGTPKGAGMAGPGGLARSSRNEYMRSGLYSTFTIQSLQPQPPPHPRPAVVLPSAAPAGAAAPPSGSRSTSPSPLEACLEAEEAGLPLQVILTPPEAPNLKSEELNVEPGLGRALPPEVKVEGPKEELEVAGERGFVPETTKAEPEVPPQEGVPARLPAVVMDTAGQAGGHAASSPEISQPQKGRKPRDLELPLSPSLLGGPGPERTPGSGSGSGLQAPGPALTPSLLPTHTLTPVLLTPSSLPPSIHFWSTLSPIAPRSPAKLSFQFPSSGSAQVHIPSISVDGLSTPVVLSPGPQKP
Outline: as §1

[3] = molecular target: T3, GABPA (Homo sapiens, UniProt Q06546 1-454)
T3 sequence: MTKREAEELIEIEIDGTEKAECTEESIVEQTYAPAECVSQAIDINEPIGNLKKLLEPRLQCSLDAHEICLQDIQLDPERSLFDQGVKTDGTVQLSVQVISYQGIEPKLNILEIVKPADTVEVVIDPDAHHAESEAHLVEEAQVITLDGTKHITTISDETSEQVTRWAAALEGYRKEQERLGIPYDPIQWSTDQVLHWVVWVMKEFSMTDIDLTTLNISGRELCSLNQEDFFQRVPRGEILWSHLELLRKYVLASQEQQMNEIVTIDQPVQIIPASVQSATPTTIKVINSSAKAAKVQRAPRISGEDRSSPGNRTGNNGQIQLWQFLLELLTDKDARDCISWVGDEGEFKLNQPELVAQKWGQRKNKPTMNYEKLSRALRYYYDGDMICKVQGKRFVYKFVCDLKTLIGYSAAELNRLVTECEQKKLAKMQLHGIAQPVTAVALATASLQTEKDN
Outline: as §1

[4] = molecular target: T4, ERG (Homo sapiens, UniProt P11308 1-479)
T4 sequence: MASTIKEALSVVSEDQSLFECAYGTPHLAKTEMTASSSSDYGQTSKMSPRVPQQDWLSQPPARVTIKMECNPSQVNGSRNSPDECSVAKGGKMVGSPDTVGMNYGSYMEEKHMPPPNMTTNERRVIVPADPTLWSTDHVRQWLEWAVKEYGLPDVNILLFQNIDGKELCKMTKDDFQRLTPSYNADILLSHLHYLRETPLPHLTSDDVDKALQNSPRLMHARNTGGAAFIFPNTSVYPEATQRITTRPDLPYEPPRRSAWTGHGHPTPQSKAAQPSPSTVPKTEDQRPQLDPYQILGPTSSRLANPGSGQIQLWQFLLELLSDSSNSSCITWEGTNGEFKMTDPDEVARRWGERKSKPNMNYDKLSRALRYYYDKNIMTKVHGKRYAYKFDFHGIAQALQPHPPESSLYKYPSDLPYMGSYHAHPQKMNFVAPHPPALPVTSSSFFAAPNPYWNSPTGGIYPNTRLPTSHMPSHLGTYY
Outline: as §1

[5] = molecular target: ELF1 (Homo sapiens, UniProt P32519 1-619)
Sequence of ELF1 (P32519 whole entry): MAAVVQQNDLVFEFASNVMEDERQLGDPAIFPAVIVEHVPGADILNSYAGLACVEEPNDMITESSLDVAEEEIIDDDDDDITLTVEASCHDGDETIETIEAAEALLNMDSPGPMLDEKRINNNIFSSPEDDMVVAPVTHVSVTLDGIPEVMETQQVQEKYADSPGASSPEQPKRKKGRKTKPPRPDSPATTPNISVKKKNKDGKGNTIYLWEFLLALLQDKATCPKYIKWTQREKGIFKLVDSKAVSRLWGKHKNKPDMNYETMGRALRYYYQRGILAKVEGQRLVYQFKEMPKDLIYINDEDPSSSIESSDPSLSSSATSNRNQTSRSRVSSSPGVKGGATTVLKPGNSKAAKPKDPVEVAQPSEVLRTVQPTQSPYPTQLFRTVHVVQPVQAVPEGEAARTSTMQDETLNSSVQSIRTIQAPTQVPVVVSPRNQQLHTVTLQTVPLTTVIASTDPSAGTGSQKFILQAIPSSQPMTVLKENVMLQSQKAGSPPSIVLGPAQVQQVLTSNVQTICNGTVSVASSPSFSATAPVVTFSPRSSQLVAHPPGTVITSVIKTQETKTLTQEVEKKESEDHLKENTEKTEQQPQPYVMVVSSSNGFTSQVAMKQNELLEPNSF
Outline: as §1

[6] = molecular target: T5, EHF (Homo sapiens, UniProt Q9NZC4 1-300)
T5 sequence: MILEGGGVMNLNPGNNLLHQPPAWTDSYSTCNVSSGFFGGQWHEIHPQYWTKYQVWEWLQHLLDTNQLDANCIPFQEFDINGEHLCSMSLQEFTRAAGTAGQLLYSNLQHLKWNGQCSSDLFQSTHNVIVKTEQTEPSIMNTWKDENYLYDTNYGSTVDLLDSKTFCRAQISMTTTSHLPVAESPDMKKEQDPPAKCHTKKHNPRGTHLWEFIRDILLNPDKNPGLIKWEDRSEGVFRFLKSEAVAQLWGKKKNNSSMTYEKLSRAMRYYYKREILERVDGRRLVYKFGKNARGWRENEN
Outline: as §1

[7] = molecular target: SPI1 (Homo sapiens, UniProt P17947 1-270)
Outline: as §1

[8] = molecular target: SPIB (Homo sapiens, UniProt Q01892 1-262)
Sequence of SPIB (Q01892 whole entry): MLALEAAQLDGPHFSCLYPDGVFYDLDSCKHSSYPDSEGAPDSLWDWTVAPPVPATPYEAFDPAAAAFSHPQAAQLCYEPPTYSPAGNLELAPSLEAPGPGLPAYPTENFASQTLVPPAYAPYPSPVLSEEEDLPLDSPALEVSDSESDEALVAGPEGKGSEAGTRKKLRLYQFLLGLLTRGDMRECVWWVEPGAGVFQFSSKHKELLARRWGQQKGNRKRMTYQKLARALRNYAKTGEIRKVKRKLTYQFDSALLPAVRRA
Outline: as §1

[9] = molecular target: T6, ELK3 (Homo sapiens, UniProt P41970 1-407)
T6 sequence: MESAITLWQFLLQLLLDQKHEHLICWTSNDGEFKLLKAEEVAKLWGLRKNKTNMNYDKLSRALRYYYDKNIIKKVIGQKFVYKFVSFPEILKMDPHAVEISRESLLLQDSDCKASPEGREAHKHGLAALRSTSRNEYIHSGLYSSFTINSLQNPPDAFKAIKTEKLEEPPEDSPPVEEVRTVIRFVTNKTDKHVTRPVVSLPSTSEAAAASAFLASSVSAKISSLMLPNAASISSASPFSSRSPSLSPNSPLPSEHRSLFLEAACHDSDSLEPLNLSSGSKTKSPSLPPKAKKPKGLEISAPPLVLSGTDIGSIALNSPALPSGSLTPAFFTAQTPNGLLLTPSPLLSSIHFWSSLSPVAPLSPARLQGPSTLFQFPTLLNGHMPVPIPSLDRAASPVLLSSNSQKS
Outline: as §1

For CTTACT, the binding signal [1] was 1.38 fold enrichment (6-mer frequency, TF over GST control), the binding signal [2] was 1.31 fold enrichment (6-mer frequency, TF over GST control) and the binding signal [3] was 1.3 fold enrichment (6-mer frequency, TF over GST control). The binding signal [4] was 1.27 fold enrichment (6-mer frequency, TF over GST control), the binding signal [5] was 1.29 fold enrichment (6-mer frequency, TF over GST control) and the binding signal [6] was 1.34 fold enrichment (6-mer frequency, TF over GST control). For the same sequence, the binding signal [7] was 1.3 fold enrichment (6-mer frequency, TF over GST control), the binding signal [8] was 1.27 fold enrichment (6-mer frequency, TF over GST control) and the binding signal [9] was 1.34 fold enrichment (6-mer frequency, TF over GST control).
